Results as given in PubChem BioAssay (NCATS).
Where “and” joins values, the source holds several entries; their conditions need not be identical. Equal entries are not always repeated. Records with an inconclusive call do not appear. Calls of active or inactive are those of the source. Unless noted, calls follow the shape of the dose curve; as a rule, active = well fitted curve in the direction sought with a large enough effect; inconclusive = small, poorly fitted or top-dose-only effect, or another doubt; inactive = no such curve, though single readings can be large; an effect the other way counts as inactive or inconclusive.

Experiments:
[1] = target: Cellular tumor antigen p53 (Homo sapiens) (UniProt P04637); experiment: Primary qHTS for small molecule compounds that upregulate eGFP-tagged delta133p53alpha (in N-terminal) cells. (AID 2060322); details: NCI-H358 eGFP-delta133p53alpha fluorescence, 24 h; activation: stronger effect = higher value;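 also: cells pre-induced with doxycycline then dosed without doxycycline; series mostly up to about 56 µM; 0% = DMSO vehicle and 100% = reference activator; nearly all actives have a fitted effect of over 75% in size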
Procedure, shortened: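 NCI-H358 cells pre-induced 24 h with 10 ng/ml doxycycline for eGFP-delta133p53alpha, plated dox-free and exposed 24 h at 37C to titrated compounds. Fixed, Hoechst-stained; gated GFP peak intensity by laser scanning cytometry, normalized to DMSO (0%) and 57.5 uM 5-azacytidine (100%).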

[2] = target: Cellular tumor antigen p53 (Homo sapiens) (UniProt P04637); experiment: Primary qHTS for small molecule compounds that upregulate eGFP-tagged delta133p53alpha (in C-terminal) cells. (AID 2060324);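 also: 0% = DMSO wells and 100% = 57.5 µM 5-azacytidine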
Procedure, shortened: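 Concentration-response screen: compounds titrated onto pre-induced NCI-H358 D133p53a-eGFP cells, incubated one day, fixed with 3.5% PFA. Per-cell GFP peak intensity was gated, then normalized against intraplate controls.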

[3] = target: Aldehyde dehydrogenase, mitochondrial (Homo sapiens) (UniProt P05091); experiment: qHTS for Inhibitors of the Aldehyde Dehydrogenase Family (ALDH2) Validation screens (AID 2061302; active = well fitted inhibition curve with a large enough effect; title and protocol of this record describe different tests;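 also: plate controls were DMSO vehicle for no effect and maximal DPI positive control response for full effect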)
[4] = target: Retinaldehyde dehydrogenase 3 (Homo sapiens) (UniProt P47895); experiment: qHTS for Inhibitors of the Aldehyde Dehydrogenase Family (ALDH1A3) Validation screen (AID 2061312); also: % is scaled to controls: 0 for no effect and ±100 for the full control effect; nearly all actives have a fitted effect of over 45% in size
[5] = BET inhibitor-based combinations targeting novel dependencies in MECOM-rearranged (r) AML: SET-2 cell line (AID 2202231); details: SET-2 AML cells viability, CellTiter-Glo luminescence, 48 h; viability: stronger effect = lower value, series mostly up to about 46 µM;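 also: plate controls were DMSO treated cells for no effect and wells without cells for full effect; nearly all actives have a fitted effect of over 35% in size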
Procedure, shortened: (§1)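 Each compound was tested at eleven concentrations on cells seeded at 500/well. After two days' incubation, ATP-based luminescence reported viability; responses relative to DMSO and blank wells yielded AUC and cell-line-centred Z-AUC.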

[6] = BET inhibitor-based combinations targeting novel dependencies in MECOM-rearranged (r) AML: MV-4-11 cell line (AID 2202233);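 also: plate controls were DMSO for no effect and blank wells for full effect; nearly all actives have a fitted effect of over 45% in size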
Procedure, shortened: (§2)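 First, 500 cells per well were seeded; next, drugs were pinned as 11-point doses; then plates sat 48 hr in the incubator; finally CellTiter-Glo was added and luminescence read, with AUC and Z-AUC computed.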

[7] = BET inhibitor-based combinations targeting novel dependencies in MECOM-rearranged (r) AML: HNT-34 cell line (AID 2202234);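 also: plate controls were vehicle wells for no effect and cell-free wells for full effect; nearly all actives have a fitted effect of over 35% in size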
Procedure, shortened: as §2

[8] = BET inhibitor-based combinations targeting novel dependencies in MECOM-rearranged (r) AML: UCSD-AML1 cell line (AID 2202235);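 also: series mostly up to about 46 µM; plate controls were DMSO vehicle wells for no effect and blank wells for full effect; nearly all actives have a fitted effect of over 40% in size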
Procedure, shortened: as §2

[9] = BET inhibitor-based combinations targeting novel dependencies in MECOM-rearranged (r) AML: AML-191 cell line (AID 2202236;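 also: plate controls were vehicle wells for no effect and wells without cells for full effect; nearly all actives have a fitted effect of over 35% in size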)
Procedure, shortened: as §1

[10] = BET inhibitor-based combinations targeting novel dependencies in MECOM-rearranged (r) AML: AML-194 cell line (AID 2202237;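 also: plate controls were vehicle wells for no effect and wells without cells for full effect; nearly all actives have a fitted effect of over 40% in size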)
Procedure, shortened: as §1

[11] = BET inhibitor-based combinations targeting novel dependencies in MECOM-rearranged (r) AML: OCI-AML3 cell line (AID 2202232); details: Potency: OCI-AML3 viability;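 also: series mostly up to about 46 µM; plate controls were DMSO vehicle wells for no effect and wells without cells for full effect; nearly all actives have a fitted effect of over 35% in size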
Procedure, shortened: as §1

Cellular tumor antigen p53 (Homo sapiens), sequence (P04637 whole entry, looked up): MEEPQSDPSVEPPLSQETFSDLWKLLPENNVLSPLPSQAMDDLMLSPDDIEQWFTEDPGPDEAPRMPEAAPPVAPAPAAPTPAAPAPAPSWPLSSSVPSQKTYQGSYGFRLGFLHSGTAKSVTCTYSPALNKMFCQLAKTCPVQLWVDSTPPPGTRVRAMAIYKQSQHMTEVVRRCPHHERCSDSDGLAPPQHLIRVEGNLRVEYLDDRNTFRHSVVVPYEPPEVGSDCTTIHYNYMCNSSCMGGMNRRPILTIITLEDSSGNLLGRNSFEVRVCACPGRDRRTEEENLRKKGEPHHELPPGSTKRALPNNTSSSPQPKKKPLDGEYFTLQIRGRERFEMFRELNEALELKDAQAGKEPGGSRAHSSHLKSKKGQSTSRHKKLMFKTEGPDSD

CC(C)Cc1ccc(C(C)C(=O)O)cc1 (configuration not stated)
inactive: activation [1] 17.5% and 9.01% | Potency [2] | Potency [3] | Potency [4] | viability [5] 111% | Potency [6] | Potency [7] | Potency [8] | Potency [9] | Potency [10]

Clc1ccc(C(c2ccccc2Cl)C(Cl)Cl)cc1 (configuration not stated)
inactive: activation [1] 18.6% and -1.36% and 29.2% | Potency [2] | Potency [3] | Potency [4] | viability [5] 70.3% | Potency [11] | Potency [8] | Potency [9] | Potency [10]

CS(=O)(=O)Nc1ccc([N+](=O)[O-])cc1Oc1ccccc1
inactive: activation [1] -3.95% and 5.46% and -33.6% | Potency [2] | Potency [3] | Potency [4] | viability [5] 107% | Potency [6] | Potency [7] | Potency [8] | Potency [9] | Potency [10]

CCCCN(CCCC)CC(O)c1cc(Cl)cc2c1-c1ccc(Cl)cc1/C2=C/c1ccc(Cl)cc1 (configuration not stated)
inactive: activation [1] 22.6% and -82.3% | Potency [2] | Potency [3] | Potency [4] | viability [5] 104% | Potency [11] | Potency [7] | Potency [8] | Potency [9] | Potency [10]

CC(C[N+](C)(C)C)OC(N)=O (configuration not stated)
inactive: activation [1] -5.86% and -4.18% and -40.2% | Potency [2] | Potency [3] | Potency [4] | viability [5] 116% | Potency [6] | Potency [7] | Potency [9]

NC(=O)c1cnccn1
inactive: activation [1] -1.69% and -18.4% and -16.9% | Potency [2] | Potency [3] | Potency [4] | viability [5] 105% | Potency [11] | Potency [7] | Potency [8] | Potency [9] | Potency [10]
